IP6K1 inhibitor: Primary qHTS assay for small molecule inhibitors of Inositol hexaphosphate kinase 1 (IP6K1) | Inositol hexakisphosphate kinase 1 (Homo sapiens), Q92551 | IP6K1 kinase, ADP-Glo luminescence, 2 h; active compounds read low | activity change, % (series mostly up to about 58 µM) | 0.81% of 140,000 active; in the data active means activity change below about -25%
Target sequence (Q92551 whole entry, looked up): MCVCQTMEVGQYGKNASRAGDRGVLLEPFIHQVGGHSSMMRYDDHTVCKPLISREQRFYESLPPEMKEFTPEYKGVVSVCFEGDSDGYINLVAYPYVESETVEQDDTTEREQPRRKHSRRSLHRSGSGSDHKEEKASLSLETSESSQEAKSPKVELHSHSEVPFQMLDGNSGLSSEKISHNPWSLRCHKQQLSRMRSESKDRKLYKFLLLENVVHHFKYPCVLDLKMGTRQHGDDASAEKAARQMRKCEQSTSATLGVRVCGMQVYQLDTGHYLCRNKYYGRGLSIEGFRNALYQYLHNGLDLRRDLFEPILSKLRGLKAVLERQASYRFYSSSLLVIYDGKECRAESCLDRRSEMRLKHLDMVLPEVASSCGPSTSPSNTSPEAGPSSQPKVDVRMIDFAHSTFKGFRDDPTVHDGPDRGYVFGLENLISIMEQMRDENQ
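ADP-Glo luminescence measures ADP made by human IP6K1 during a 2 h RT reaction with ATP/IP6 (mix at 1.3 mM/130 uM); top library doses 57.5 and 19.1 uM final.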
GPT2 inhibitor: Primary qHTS assay for inhibitors of Glutamate pyruvate transaminase 2 (GPT2); 0.25% of 100,000 active; AID 1671188, 2021; Recombinant GPT2, coupled pyruvate oxidase/HRP Amplex Red fluorescence; Potency, µM (series often up to 57.7 µM), usual class: inhibitors; further: nearly all actives have a fitted effect of over 60% in size
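Fluorescence read-out: pyruvate from GPT2 turnover coupled to pyruvate oxidase, HRP and Amplex Red (0.2mM ThPP, 0.2U/mL PO and HRP, 50uM Amplex final). Substrates 250uM a-KG, 2mM L-alanine; enzyme 10ng/uL; 30 min RT.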
IP6K1 conf: Confirmatory qHTS assay for small molecule inhibitors of Inositol hexaphosphate kinase 1 (IP6K1). AID 1645852, 2021. Potency, µM (top dose mostly 49 µM), usual class: inhibitors. recombinant IP6K1 kinase, ADP-Glo luminescence, 2 h. shares compounds with IP6K1 inhibitor. 13% of 1,200 active; further: nearly all actives have a fitted effect of over 65% in size
Hits are given with their value; . = inactive; ? = inconclusive; / = no result shown; [ ] = another dose, or the depositor's remark. This is a sample that favours compounds with a hit; in the whole collection about 0.82% have one here. Unless noted, the call rests on the fitted dose curve; in most records, active means well fitted curve in the direction sought with a large enough effect; inconclusive means small, poorly fitted or top-dose-only effect, or another doubt; inactive means no such curve, though single readings can be large; an effect the other way counts as inactive or inconclusive.

SMILES	IP6K1 inhibitor	GPT2 inhibitor	IP6K1 conf
O=C(c1ccccc1F)N1CCC2(C1)C(=NC1CCCC1)NC(=O)N2c1cccnc1 (configuration not stated)	.	.	/
CCCS(=O)(=O)Nc1ccc(F)c(C(=O)c2c[nH]c3ncc(Cl)cc23)c1F	-31	.	?
Cn1ncc2c(C(=O)NCc3ccccc3F)cc(-c3ccc(C(F)(F)F)cc3)nc21	.	/	/
COc1cccc(NC(=O)C2CCCN(S(=O)(=O)c3ccc4[nH]c(=O)ccc4c3)C2)c1 (configuration not stated)	-33	/	.
CN(C(=O)C(=O)Nc1ccc2nc3n(c(=O)c2c1)CCCCC3)c1cccc(C(F)(F)F)c1	.	/	/
COc1cc(CN2C[C@@H]3C(=O)N(CCCN4CCCC4=O)C(=O)[C@@H]3C2)cc(OC)c1	.	.	/
Cc1ccc(-c2nnc3ccc(Nc4cccc(N(C)C)c4)nn23)nc1	-25	.	.
Cc1ccc(-c2cn[nH]c2C2CCCN(C(=O)c3[nH]ncc3Cl)C2)cc1 (configuration not stated)	.	.	/
Cc1ccc(CCNC(=O)c2nn(C)c3c2CSc2ccccc2-3)cc1	-28.9	/	.
COc1ccc(Nc2cc3c(cn2)NCCN(Cc2ccccc2)C3)cn1	-25	?	.
O=C(CN1C(=O)COc2ccc(S(=O)(=O)NC3CCCC3)cc21)Nc1ccc(Cl)cc1F	-27.9	/	.
CC(=O)Nc1ccccc1	.	.	/
CCOC(=O)N1CCN(Cc2nc3cc(NC(C)=O)ccc3n2C(C)C)CC1	.	/	/
CC(C)c1noc(-c2cccn3c(CNC(=O)C(C)c4ccccc4)nnc23)n1 (configuration not stated)	.	.	/
O=C(Nc1nc2nc(-c3ccccc3)cc(=O)n2[nH]1)c1ccc(Cl)cc1	.	/	/
COc1ccc(-c2ccc(C(=O)NC3CC(c4cc(=O)[nH]c(N)n4)C3)o2)cc1 (configuration not stated)	-30	.	?
Cc1ccc(Cn2c(-c3ccccc3)nc3ccccc32)cc1	-27	/	.
COc1cccc(Cn2c(C)c(CNCc3cccc(C)c3)c(C(=O)O)c2C)c1	.	/	/
CCCC(=O)Nc1ccc2c(c1)nc(CN1CCN(C(=O)OCC)CC1)n2C(C)C	-28	/	.
COCCN1CCC(N2CCN(C(=O)CCCc3ccccc3)CC2)C1=O (configuration not stated)	.	.	/
COc1cccc(Cn2c(C)c(CNCc3ccccc3Cl)c(C(=O)O)c2C)c1	-27	/	.
Cc1ccc(/C=C/c2onc(C)c2S(=O)(=O)N2CCC(C(=O)N(CCC(C)C)Cc3ccco3)CC2)cc1	-38	/	.
O=C(c1ccccc1)N1Cc2[nH]cnc2C[C@H]1c1nc(-c2ccc(Cl)cc2)no1	-38.7	.	?
CC(C)CNc1ccc2nnc(-c3ccc(F)cn3)n2n1	.	.	/
CN1Cc2ncnc(NCC3CC3)c2CN(c2ccc(Cl)cc2)C1=O	.	.	/
SMILES	IP6K1 inhibitor	GPT2 inhibitor	IP6K1 conf
COc1cccc(CC(=O)N2CCC3(CC2)CC(OC)CCO3)c1 (configuration not stated)	.	.	/
Cc1ccc(Cn2c(Cc3ccccc3)nc3ccccc32)cc1	-27	/	.
Cn1c(=O)c2[nH]c(-c3ccc(S(=O)(=O)O)cc3)nc2n(C)c1=O	/	.	.
Cc1ccc(S(=O)(=O)c2nc(-c3ccccc3)oc2N2CCCCCC2)cc1	.	/	/
Cc1cc(Nc2nc(NC(C)c3ncc(F)cn3)ncc2Cl)n[nH]1 (configuration not stated)	.	.	.
O=c1cc(-c2ccncc2)oc2c(-c3cccc(CO)c3)nccc12	.	.	/
CCc1ccccc1NC(=O)CN1C(=O)CCSc2ccc(S(=O)(=O)N3CCCC3)cc21	-31	/	.
Brc1c(Br)c(Br)c2[nH]cnc2c1Br	/	.	/
CCCCOc1c(C(=O)c2c(F)cc(C)cc2F)cnc2n[nH]cc12	.	.	/
c1ccc(-c2cc3c(cn2)NCCN(Cc2ccccn2)C3)cc1	.	.	/
O=C(O)CCn1cnc2onc(-c3ccccc3Cl)c2c1=O	-42	/	.
CCCCOc1ccc(S(=O)(=O)n2nc(C)c(S(=O)(=O)N3CCCCCC3)c2C)cc1	.	/	/
CCOC(=O)C1(Cc2ccc(F)cc2F)CCCN(S(=O)(=O)c2ccsc2)C1 (configuration not stated)	.	.	/
CCOC(=O)c1sc(NC(=O)CC[C@H]2NC(=O)c3ccccc3NC2=O)nc1C	.	.	/
O=C(NOCC(O)CO)c1ccc(F)c(F)c1Nc1ccc(I)cc1F (configuration not stated)	.	.	/
Cc1cccc(CC(=O)N2CC3CC(C2)[C@H]2CCCC(=O)N2C3)c1 (some centres not stated)	.	.	/
Cc1ncccc1C(=O)N1CCCC(c2nc(-c3ccccc3)no2)CCNC(=O)CC1 (configuration not stated)	.	.	/
CN(CC(=O)N1CCC(Cc2nc(C3CCOCC3)no2)CC1)S(=O)(=O)c1cnc[nH]1	.	.	/
Cc1ccc(C(=O)Nc2nc3nc(C)cc(=O)n3[nH]2)cc1	-27	/	.
Brc1c(Br)c(Br)c2n[nH]nc2c1Br	/	.	0.731µM
COc1ccc(-c2ccc(C(=O)N3CCCC3)c(Cl)c2)nn1	-69.1	/	?
FC1(c2nc(-c3ccccc3)no2)CCN(C2CCOCC2)CC1	.	.	/
Cc1ccc(-c2nc(S(=O)(=O)c3ccc(C)cc3)c(N3CCCCC3)o2)cc1	-29	/	?
COc1ccc(NS(=O)(=O)c2cc(-c3onc(C)c3C)ccc2C)c(OC)c1	.	/	/
COc1ccc(-c2cc(C(=O)Oc3cccc(C)c3)c3ccccc3n2)cc1	.	/	/
SMILES	IP6K1 inhibitor	GPT2 inhibitor	IP6K1 conf
O=C(CCn1cnc2onc(-c3ccc(F)cc3)c2c1=O)N1CCN(c2ccccc2)CC1	.	/	/
CC(C)c1noc(-c2cn(C3CCN(C(=O)c4cccc(C(F)(F)F)c4)C3)nn2)n1 (configuration not stated)	.	.	/
CCN1CCC2(CCC1=O)CN(Cc1nc(CCOC)no1)CCN2C (configuration not stated)	-33	.[11.5 µM]	.
Cc1ccc(C)c(C(=O)NCc2nnc3cc(-c4nc(C)no4)ccn23)c1	.	.	/
Cn1cncc1C(N)(c1ccc(Cl)cc1)c1ccc2c(c1)c(-c1cccc(Cl)c1)cc(=O)n2C (configuration not stated)	-26	.	?
Cc1nn(S(=O)(=O)c2ccc(Cl)cc2)c(C)c1S(=O)(=O)N1CCCCCC1	.	/	/
COc1ccc(CCNc2nc3c(-c4cccc(C)c4)nnn3c3ccccc23)cc1OC	-32	/	.
CC(c1ccccc1)N1CCN(c2cccc(CN(C)[S+](C)(=O)[O-])c2F)CC1 (configuration not stated)	.	/	/
Cc1ccc(CNc2nc(-c3ccccc3C(F)(F)F)nc3ccccc23)s1	/	/	.
CC(C)c1nc2ccc(C(=O)NCCCN3CCN(c4cccc(Cl)c4)CC3)cc2o1	-34	/	?
O=C(O)c1cccc(C2CCCN(C(=O)c3ccccc3-c3ncn[nH]3)C2)c1 (configuration not stated)	.	.	/
CCOCCNc1ncnc2c1CN(C1CCCCC1)C(=O)CN2C	.	?	/
O=C(c1cncc(Br)c1)N1CCC2(CC1)CC(O)CCO2 (configuration not stated)	.	.	/

Screening data as filed in PubChem BioAssay.
